Compounds with a hit are over-represented: about 6.7% of the library has one in this group of screens.
SW480 rereplic = induces DNA re-replication in SW480 colon adenocarcinoma cells; SW480 DNA re-replication, Hoechst DNA content imaging, 48 h; Potency, µM (series often up to 46.1 µM), for the others: at the top dose re-replication activation, hits mostly activators; actives 1.8% (n = 340,000); AID 624297; further: % of control where 0% means no effect; nearly all actives have a fitted effect of over 55% in size
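Treated cells incubate 48 hr (37 C, 5% CO2), are stained 40 min with Hoechst, and nuclear fluorescence is enumerated; a rise in nuclei with high DNA signal marks re-replication.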
MCF10A rerep = induces DNA re-replication in MCF 10a normal breast cells; MCF 10A DNA re-replication, Hoechst nuclear intensity, 48 h; Potency, µM (doses to about 46.1 µM), for the others: top-dose activity, positive = re-replication, most hits filed as activators; actives 2.9% (n = 350,000); AID 624296; further: % of control where 0% means no effect; nearly all actives have a fitted effect of over 50% in size
PINK1 modulator = changes PINK1 expression. PINK1 immunofluorescence, high-content cytometry, 24 h. Potency, µM (top dose mostly 76.6 µM), for the others: at the top dose activation (PINK1 increase), actives largely listed as activators. actives 0.2% (n = 410,000). AID 624263; active means well fitted activation curve with a large enough effect; inconclusive means small, poorly fitted or top-dose-only effect; cell line not stated here; further: % of control where 0% means no effect; nearly all actives have a fitted effect of over 65% in size
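Cells are seeded, rested 12 hours, then given compound at five concentrations or DMSO for 24 hours. After fixation, blocking and antibody staining, PINK1 amount and mitochondrial localization are scored; CCCP serves as control.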
KB-V1 MDR tox = KB-V1 MDR subline cytotoxicity; KB-V1 MDR cells viability, CellTiter-Glo, 72 h; Potency, µM (highest dose often 46.1 µM), most hits filed as cytotoxic; actives 3.4% (n = 400,000); AID 1347076; further: on the % scale 0 is the no-effect control and ±100 the full control effect; nearly all actives have a fitted effect of over 60% in size
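KB-V1 MDR subline cells in DMEM (phenol-red free, 10% FBS) exposed to compounds in qHTS concentration series for 72 h at 37 degrees C. Viability read by CellTiter-Glo luminescence; concentration-effect curves fitted after normalization and correction.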
KB-3-1 cytotox = KB-3-1 parental cell cytotoxicity; KB-3-1 viability, CellTiter-Glo ATP luminescence, 72 h; Potency, µM (doses to about 46.1 µM), most hits filed as cytotoxic; actives 1.4% (n = 400,000); AID 1347075; further: on the % scale 0 is the no-effect control and ±100 the full control effect; nearly all actives have a fitted effect of over 60% in size
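Multi-concentration cytotoxicity screen in KB-3-1 cells grown in DMEM lacking phenol red with 10% FBS. After 72 h at 37 °C with compound, ATP-dependent luminescence was recorded.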
The depositor's hits bear a star; i = inactive; ? = inconclusive; . = no result given; [ ] = another dose, or the depositor's remark. Unless noted, the call rests on the fitted dose curve; in most records, active means well fitted curve in the direction sought with a large enough effect; inconclusive means small, poorly fitted or top-dose-only effect, or another doubt; inactive means no such curve, though single readings can be large; an effect the other way counts as inactive or inconclusive. Potency means the concentration at half of the fitted maximal effect.

SMILES	SW480 rereplic	MCF10A rerep	PINK1 modulator	KB-V1 MDR tox	KB-3-1 cytotox
Cc1ccc(S(=O)(=O)N2CCC(C(=O)Nc3ccc(N4CCOCC4)cc3)CC2)cc1C	-4%	2%	4%	i	i
Cn1c(CSCc2ccc(Cl)cc2)nnc1SCC(=O)Nc1nccs1	-7%	18%	-1%[38.3 µM]	i	i
CCCc1ccc(C(=O)NC(=O)c2ccccc2O)cc1	3%	?	45µM*	?	?
O=C(Nc1ccc(F)cc1)Nc1ccc(N2CCCC2)c(S(=O)(=O)Nc2ccccc2Cl)c1	?	13%	?	?	21µM*
Cc1ccn2c(=O)c(NC(=O)c3cccs3)c(C)nc2c1	23µM*	-1%	-2%	i	i
O=C(N/N=C/c1ccco1)c1ccncc1	-14%	-4%	0%[38.3 µM]	i	i
CC(Cc1cccs1)NC(=S)Nc1ccc(Cl)cc1 (configuration not stated)	5%	21µM*	?	i	i
CCCCn1c(N)c(N(Cc2ccccc2OC)C(=O)C(C)Oc2ccc(Cl)cc2)c(=O)[nH]c1=O (configuration not stated)	21µM*	-18%	3%	i	?
Cc1ccccc1OCC(=O)NCC(c1ccc(Cl)cc1)N1CCOCC1 (configuration not stated)	.	.	0%	?	i
Cn1c(C=O)c(C#Cc2ccccc2)c2ccccc21	?	8.2µM*	?	i	?
O=C(Nc1ccc(C(=O)OC[C@@H]2CCCN3CCCC[C@H]23)cc1)c1cccc(Br)c1	-5%	23µM*	13%	i	i
CCOC(=O)C(Nc1ccc2ccccc2c1)C(=O)OCC	13µM*	4.6µM*	5%	i	i
COC(=O)c1ccc(NC(=O)CNCc2ccncc2)cc1	-49%	-1%	1%	i	i
CC(NC(=O)c1ccc(F)cc1)C1CC2CCC1C2 (configuration not stated)	-12%	0%	3%	i	i
COc1ccc(CNC(=O)C(c2ccncc2)N(C(=O)Cc2cccs2)c2ccccc2)cc1 (configuration not stated)	0%	-3%	3%	i	?
CC(C)OC(=O)c1cc(C(=O)c2cc(F)ccc2O)coc1=N	-8%	4%	-2%	i	i
COc1ccc(OCCCn2cc(/C=C3/C(=N)N4C=C(C)SC4=NC3=O)c3ccccc32)cc1	-7%	15%	5%	10µM*	i
COc1ccc(F)cc1C(=O)C1CCCN(Cc2cn(C)c3ccccc23)C1 (configuration not stated)	15µM*	9.2µM*	-2%	i	i
O=C(NCCc1nnc2n1CCN(Cc1ccsc1)CC2)c1ccc(F)cc1	.	.	1%	.	.
COc1cc(NC(=O)C(C)C)ccc1NC(=O)c1cc2ccccc2o1	-7%	-1%	2%	i	i
CCc1ccc(OCC(=O)Nc2cccc3c2CCCC3)cc1	7.3µM*	2%	15%	i	i
Cc1cccc(NC(=O)Cn2ncc3c4ccccc4n(Cc4ccccc4)c3c2=O)c1C	.	.	4%	?	i
Nc1ccc(C(=O)NN2C(=O)[C@H](Cl)C2c2ccc(Cl)cc2)cc1 (some centres not stated)	9.2µM*	16µM*	-7%	?	?
COc1ccc(CCNc2nc(-c3cccnc3)nc3ccccc23)cc1OC	?	?	0%	8.2µM*	i
CSc1nc2c(c(=O)n1Cc1ccccc1)SC(C)C2 (configuration not stated)	?	7%	.	?	i
SMILES	SW480 rereplic	MCF10A rerep	PINK1 modulator	KB-V1 MDR tox	KB-3-1 cytotox
COc1ccc(Cl)cc1S(=O)(=O)Nc1cccc(-c2ccc(N3CCOCC3)nn2)c1	.	.	0%	i	i
COc1ccc(C(=O)OCc2ccccc2F)cc1S(=O)(=O)N1CCCC1	-4%	4%	1%	16µM*	i
CN(C)Cc1nc2c(c(=O)[nH]1)C1(CCCCC1)Cc1ccccc1-2	11%	?	.	i	i
Cc1ccccc1-n1nc2c(c1NC(=O)c1cc3ccccc3o1)CS(=O)(=O)C2	-4%	3%	0%	i	i
Cc1cc2c(cc1C)CSC(c1ccc3ccccc3c1O)SC2	5%	16%	13%	i	i
COc1ccc(-c2cc(C(=O)OCC(=O)c3c(N)n(C)c(=O)n(C)c3=O)c3ccccc3n2)cc1	-26%	9%	2%	i	i
COc1cccc(C2NC(=S)NC(C)=C2C(=O)c2ccccc2)c1OC (configuration not stated)	5.8µM*	?	5%	?	1.8µM*
CCN(CC)C(=O)c1cccc(-c2csc(C(C)(NC(C)=O)c3ccc(OC)cc3)n2)c1 (configuration not stated)	.	.	2%	i	i
COc1ccc2sc(-c3ccc(N(C)C)cc3)c(C#CC(C)(C)O)c2c1	2.1µM*	12%	10%	i	i
Cc1ccc(NC(=O)C2SC(=Nc3ccccc3)C(C(=O)Nc3ccc(Cl)cc3)=C2N)cc1 (configuration not stated)	-8%	21µM*	2%	i	i
O=C(NCC1CCCO1)c1ccccc1NS(=O)(=O)c1cc([N+](=O)[O-])ccc1Cl (configuration not stated)	3%	6%	2%	16µM*	?
CCc1nc2ccc(C(=O)NCc3cccs3)cn2c1N(CCC(C)C)CCN(C)C	.	.	4%	i	i
CN(C)C(=O)CSc1nnc(-c2cc(-c3cccs3)nc3ccccc23)o1	?	10µM*	12%	?	i
COc1ccc(CNC(=O)C2(C)Cc3c(-c4cccc(NC(C)=O)c4)ccnc3O2)cc1OC (configuration not stated)	.	.	9%	i	i
CCOC(=O)c1c(-c2ccc(OC)cc2)csc1/N=C/N(C)C	-4%	9%	-2%	23µM*	?
Cc1ccc(NC(=O)c2ccc(Cl)cc2[N+](=O)[O-])nc1	3.7µM*	?	7%	?	5.8µM*
CN1CCN(CCCNC(=O)c2ccc(/C=C3/Sc4ccccc4N(Cc4cccc(Cl)c4)C3=O)cc2)CC1	?	?	-1%	?	i
CO[C@H]1OC2O[C@@]3(C)CC[C@H]4[C@H](C)CC[C@@H]([C@H]1C)[C@@]24OO3 (some centres not stated)	?	6%	.	.	.
COc1ccc(Cn2c(C3CC3)nc3ccc(NC(C)=O)cc3c2=O)cc1	-2%	-4%	0%	i	i
CC1CCCCN1c1nc(-c2ccncc2)nc2ccccc12 (configuration not stated)	?	?	0%	?	i
CCOC(=O)N1CCN(C(=O)COc2cccc3c2CCN(Cc2ccc(F)cc2)C3=O)CC1	-3%	1%	1%	?	?
Cc1cc2c(cc1C)N(C(=O)CSC1=NCCS1)C(C)(C)c1ssc(=S)c1-2	10%	4%	-6%[38.3 µM]	16µM*	i
